{"source": "PubChem BioAssay", "data": [{"assay": "viability loss of caspase-8 NB7 cells with TRAIL – with/without TRAIL, luminescence panel, confirmation (AID 651596)", "conditions": "NB7 neuroblastoma + caspase-8, without TRAIL, NB7 Caspase-8, without TRAIL, mean of runs, at 10 µM", "units": {"activity": "%"}, "values": [{"smiles": "CCN(CC)CCn1c2c(c(SCC(=O)Nc3nc4ccc(C)cc4s3)nc1=O)CCC2", "activity": 21.6}, {"smiles": "COc1ccc(C(C(=O)NC2CCCCC2)N(C(=O)CCl)c2ccccc2Cl)cc1", "note": "(stereo unspecified)", "activity": 97.2}, {"smiles": "Cc1cc(C)cc(NC(=O)/C(C#N)=C/c2cn(CC(=O)NCc3ccco3)c3ccccc23)c1", "activity": 77.7}, {"smiles": "Cc1cc(NC(=O)c2cc3n(n2)C(C(F)(F)F)CC(c2ccco2)N3)no1", "note": "(stereo unspecified)", "activity": -14.8}, {"smiles": "COc1cc(NC(=O)Nc2nc(C(N)Cc3ccc(C(F)(F)F)cc3)cs2)cc(OC)c1OC", "note": "(stereo unspecified)", "activity": 74.6}, {"smiles": "Cc1onc(C(=O)N2CCC(Cc3ccccc3)CC2)c1[N+](=O)[O-]", "activity": 98.1}, {"smiles": "COc1ccc(S(=O)(=O)N2CCN(c3ccc4nnc(-c5ccccc5)n4n3)CC2)cc1", "activity": 66.5}, {"smiles": "Cc1cccc(NC(=S)N/N=C/c2ccc([N+](=O)[O-])s2)c1", "activity": 36.1}, {"smiles": "Cc1ccc(-c2nc(-c3ccccn3)no2)cc1[N+](=O)[O-]", "activity": 55}, {"smiles": "COc1cccc(-n2c(SCC(=O)N3CCCCC3)nc3c([nH]c4ccccc43)c2=O)c1", "activity": 19.4}, {"smiles": "CC1Oc2ccccc2C=C1/C=N/NC(=O)c1ccccc1O", "note": "(stereo unspecified)", "activity": 44.9}, {"smiles": "C#CCN(C[C@@H]1[C@@H](OC(=O)Nc2cccs2)[C@@H](OC(=O)Nc2cccs2)Cn2c(=O)ccc(=O)n21)S(=O)(=O)c1ccc(C)cc1", "activity": 95.8}, {"smiles": "O=C(/C=C/c1ccco1)Nc1ccc2c(c1)OCCO2", "activity": 65.1}, {"smiles": "CC1C(=O)NN=C1C(=O)N/N=C\\C(Br)=C\\c1ccccc1", "note": "(stereo unspecified)", "activity": 73.8}, {"smiles": "COc1ccc(-c2cc3cc4c(cc3cn2)OCO4)cc1", "activity": 52.8}, {"smiles": "O=C(Oc1ccc2ccccc2c1Cl)N1CCCCCC1", "activity": 12.2}]}]}
